Calls of active or inactive are those of the source. Unless noted, no rule for the calls is given here.
Tests used:
[1] = system: Wnt5a (protein binding on small-molecule microarray); experiment: Wnt5a binders on small-molecule microarray, primary screen, biophysical, 635/667 nm fluorescence (AID 1142); conditions: 635 nm fluorescence, higher = more signal;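 also: fluorescence read at 667 nm with signal to noise per printed feature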
[2] = cell viability in Huh7 cells, primary screen, cytotoxicity control for HCV replication inhibitor project, CellTiter-Glo luminescence, basal, 48 h (AID 1143); conditions: Huh7 HCV replicon, higher = more signal, called active from +8 up or from −8 down;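 also: Huh7 hepatoma cells carrying a hepatitis C replication reporter with no stimulus; test concentration not given here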
[3] = P. aeruginosa biofilm formation inhibitors, primary screen, PAO1 strain, BacTiter-Glo luminescence, LB-PBS (AID 1144); conditions: 12 h, higher = more signal
[4] = CREB reporter modulators without forskolin, primary screen, cell-based, PC12, CRE-LacZ reporter, unstimulated (AID 1145); conditions: no forskolin, luminescence, 4.5 h, higher = more signal, called active from +8 up or from −8 down
[5] = CREB reporter modulators under forskolin, primary screen, cell-based, PC12, CRE-LacZ reporter, forskolin-stimulated (AID 1146); conditions: luminescence, 4.5 h, higher = more signal, called active from +8 up or from −8 down;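 also: PC12 cells with 6xCRE LacZ reporter stimulated by forskolin 10 µM; beta-galactosidase reporter signal reflecting CREB driven transcription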
[6] = molecular target: Streptavidin (Streptomyces avidinii) (UniProt P22629); experiment: streptavidin binders on small-molecule microarray, primary screen, artefact control for SMM compound annotation, biophysical, 635/667 nm fluorescence (AID 1147); conditions: streptavidin binding, higher = more signal;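 also: signal reflects streptavidin binding to arrayed compounds as a control protein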
[7] = small-molecule binders of probe aInhba, primary screen, biochemical, small-molecule microarray, 635/667 nm fluorescence (AID 1148); conditions: higher = more signal;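 also: score merges 667nm spot fluorescence with signal-to-noise for antibody binding to printed compounds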
[8] = molecular target: Torsin-1A (Homo sapiens) (UniProt O14656); experiment: torsin A binders from cell lysate, primary screen, small-molecule microarray, wild-type, 635/667 nm (AID 1149); conditions: COS7 hTOR1A-WT lysate, 635 nm fluorescence, higher = more signal
[9] = molecular target: Torsin-1A (Homo sapiens) (UniProt O14656); experiment: small-molecule binders of mutant TOR1A in lysate, primary screen, cell lysate, small-molecule microarray, COS7 lysate, 635/667 nm fluorescence (AID 1150); conditions: COS7 hTOR1A mutant lysate, 635 nm fluorescence, higher = more signal;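 also: score pools 667 nm emission and signal to noise measuring lysate protein binding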
[10] = system: Sonic hedgehog protein (Shh); experiment: small-molecule binders of Shh protein, primary screen, biochemical, small-molecule microarray, 635/667 nm fluorescence (AID 1151); conditions: small-molecule microarray binding, 635 nm fluorescence; higher = more signal;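 also: Shh protein binding to compounds spotted on small-molecule microarray slides; score combines spot fluorescence intensity with signal-to-noise across triplicate slides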
[11] = E. coli DRC41 culture turbidity changes, primary screen, E. coli filamentation inducer project, strain DRC41, OD650, 48 h (AID 1152);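 also: E. coli MC1000 strain DRC41 lacking acrAB efflux pump and sulA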; conditions: E. coli DRC41 (acrAB sulA), higher = more signal, called active from +8 up or from −8 down
[12] = small-molecule binders of probe aLefty1, primary screen, biochemical, small-molecule microarray, 635/667 nm fluorescence (AID 1153); conditions: higher = more signal;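 also: score merges spot fluorescence with signal-to-noise ratio from the scanned slide images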
[13] = PSAC antagonists in infected red cells, primary screen, cell-based, P. falciparum Indochina, OD700, 1 h (AID 1154); conditions: P. falciparum Indochina infected RBC osmotic lysis, higher = more signal, called active from +8 up or from −8 down
[14] = PSAC antagonists in infected red cells, primary screen, cell-based, P. falciparum Indochina, OD700, 2 h (AID 1155);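 also: lysis reports solute entry through the parasite surface anion channel PSAC; channel blockers reduce lysis of infected cells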; conditions: P. falciparum Indochina infected erythrocytes, osmotic lysis OD700; higher = more signal, called active from +8 up or from −8 down
[15] = osmotic lysis modulators in infected erythrocytes, primary screen, PSAC antagonist project, cell-based, P. falciparum Indochina, OD700, 3 h (AID 1156); conditions: higher = more signal, called active from +8 up or from −8 down
[16] = PSAC antagonists in infected red cells, primary screen, cell-based, P. falciparum Indochina, OD700, 18 h (AID 1157); conditions: P. falciparum Indochina infected erythrocytes, osmotic lysis OD700, 18 h; higher = more signal, called active from +8 up or from −8 down
[17] = modulators of S6 phosphorylation in cells, primary screen, cell-based, A549, cytoblot, luminescence, serum-stimulated (AID 1158); conditions: A549 phospho-S6 cytoblot, 5 h, higher = more signal;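 also: serum-stimulated A549 lung adenocarcinoma cells; signal is phosphorylated S6 detected by cytoblot immunostaining with HRP secondary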
[18] = molecular target: NADPH oxidase 2 (Homo sapiens) (UniProt P04839); experiment: NOX2-dependent H2O2 signal modulators, primary screen, NOX inhibitor project, cell-based, HEK293-NOX2, PMA-stimulated, Amplex Red fluorescence (AID 1159); conditions: 45 min, higher = more signal, called active from +8 up or from −8 down; also: test concentration not given here
[19] = molecular target: NADPH oxidase 4 (Homo sapiens) (UniProt Q9NPH5); experiment: NOX4-dependent H2O2 signal modulators, primary screen, NOX inhibitor project, cell-based, HEK293-NOX4, tetracycline-induced, Amplex Red fluorescence (AID 1160); conditions: 45 min, higher = more signal, called active from +8 up or from −8 down
[20] = molecular target: NADPH oxidase 5 (Homo sapiens) (UniProt Q96PH1); experiment: NOX5-dependent H2O2 signal modulators, primary screen, NOX inhibitor project, cell-based, HEK293-NOX5, Amplex Red fluorescence (AID 1161); conditions: HEK293-NOX5, ionomycin, 45 min, higher = more signal
Sequence of NADPH oxidase 5 (Homo sapiens) (Q96PH1 whole entry, looked up): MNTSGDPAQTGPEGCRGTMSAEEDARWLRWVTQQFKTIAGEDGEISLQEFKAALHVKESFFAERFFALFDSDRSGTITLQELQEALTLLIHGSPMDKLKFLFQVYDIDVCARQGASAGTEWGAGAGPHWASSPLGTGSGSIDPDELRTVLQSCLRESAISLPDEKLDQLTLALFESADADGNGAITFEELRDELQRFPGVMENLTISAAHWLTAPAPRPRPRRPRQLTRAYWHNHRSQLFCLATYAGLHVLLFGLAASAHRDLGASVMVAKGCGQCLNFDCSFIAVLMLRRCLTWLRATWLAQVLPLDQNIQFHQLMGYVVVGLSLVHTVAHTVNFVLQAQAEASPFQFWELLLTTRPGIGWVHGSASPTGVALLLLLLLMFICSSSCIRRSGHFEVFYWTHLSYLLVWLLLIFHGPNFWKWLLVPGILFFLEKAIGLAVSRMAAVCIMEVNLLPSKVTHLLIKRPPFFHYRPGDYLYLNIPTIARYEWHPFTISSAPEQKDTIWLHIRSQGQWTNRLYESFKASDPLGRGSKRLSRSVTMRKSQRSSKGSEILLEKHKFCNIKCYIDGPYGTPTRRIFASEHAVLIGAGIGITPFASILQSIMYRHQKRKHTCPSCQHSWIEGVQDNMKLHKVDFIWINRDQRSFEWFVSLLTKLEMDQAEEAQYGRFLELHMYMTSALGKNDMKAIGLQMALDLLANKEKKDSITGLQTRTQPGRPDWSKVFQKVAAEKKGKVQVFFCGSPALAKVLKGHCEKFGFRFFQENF

Sequence of NADPH oxidase 4 (Homo sapiens) (Q9NPH5 whole entry, looked up): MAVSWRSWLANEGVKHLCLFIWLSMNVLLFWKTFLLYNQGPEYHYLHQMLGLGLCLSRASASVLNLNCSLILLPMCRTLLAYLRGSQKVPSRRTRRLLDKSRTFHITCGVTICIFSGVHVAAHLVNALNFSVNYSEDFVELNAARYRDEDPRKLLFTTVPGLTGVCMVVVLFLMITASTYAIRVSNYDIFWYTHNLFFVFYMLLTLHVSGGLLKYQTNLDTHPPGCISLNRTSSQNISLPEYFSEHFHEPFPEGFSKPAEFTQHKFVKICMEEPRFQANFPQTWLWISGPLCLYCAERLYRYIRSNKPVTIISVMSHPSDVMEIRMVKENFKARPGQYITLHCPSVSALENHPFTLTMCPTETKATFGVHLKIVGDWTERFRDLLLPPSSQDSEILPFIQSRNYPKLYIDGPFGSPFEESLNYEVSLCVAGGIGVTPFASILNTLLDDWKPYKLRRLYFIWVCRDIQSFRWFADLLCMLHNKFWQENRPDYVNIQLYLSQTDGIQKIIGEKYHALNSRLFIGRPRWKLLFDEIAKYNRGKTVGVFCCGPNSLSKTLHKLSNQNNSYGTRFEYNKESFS
Sequence of Torsin-1A (Homo sapiens) (O14656 whole entry, looked up): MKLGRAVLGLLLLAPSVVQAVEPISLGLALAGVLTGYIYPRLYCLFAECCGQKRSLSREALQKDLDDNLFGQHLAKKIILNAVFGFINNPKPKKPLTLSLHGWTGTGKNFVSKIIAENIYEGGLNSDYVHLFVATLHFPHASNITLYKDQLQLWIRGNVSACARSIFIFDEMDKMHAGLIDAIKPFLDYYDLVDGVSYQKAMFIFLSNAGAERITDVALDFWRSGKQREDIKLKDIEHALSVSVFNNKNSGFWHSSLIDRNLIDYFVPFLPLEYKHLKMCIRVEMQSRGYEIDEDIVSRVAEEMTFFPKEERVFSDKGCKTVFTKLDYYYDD
Sequence of NADPH oxidase 2 (Homo sapiens) (P04839 whole entry, looked up): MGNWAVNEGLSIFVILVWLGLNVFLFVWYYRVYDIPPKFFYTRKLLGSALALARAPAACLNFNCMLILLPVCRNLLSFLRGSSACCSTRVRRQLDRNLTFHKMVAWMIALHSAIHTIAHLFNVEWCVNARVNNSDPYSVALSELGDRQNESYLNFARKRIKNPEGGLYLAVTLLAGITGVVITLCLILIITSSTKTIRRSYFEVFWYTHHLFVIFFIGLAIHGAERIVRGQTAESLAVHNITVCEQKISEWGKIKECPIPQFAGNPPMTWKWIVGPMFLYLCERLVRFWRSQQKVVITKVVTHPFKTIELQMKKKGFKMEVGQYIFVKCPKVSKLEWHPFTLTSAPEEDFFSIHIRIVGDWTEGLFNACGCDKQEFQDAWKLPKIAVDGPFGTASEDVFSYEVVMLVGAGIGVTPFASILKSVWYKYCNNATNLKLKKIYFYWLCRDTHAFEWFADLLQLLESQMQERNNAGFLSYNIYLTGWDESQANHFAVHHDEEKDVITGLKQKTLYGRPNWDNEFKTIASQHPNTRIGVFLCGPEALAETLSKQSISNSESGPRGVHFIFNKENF
Sequence of Streptavidin (Streptomyces avidinii) (P22629 whole entry, looked up): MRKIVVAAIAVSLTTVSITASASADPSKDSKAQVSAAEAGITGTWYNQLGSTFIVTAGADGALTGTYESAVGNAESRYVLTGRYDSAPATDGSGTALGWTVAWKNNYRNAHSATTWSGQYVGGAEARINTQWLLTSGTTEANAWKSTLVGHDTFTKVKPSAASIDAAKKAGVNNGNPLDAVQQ

Row | SMILES | composite z-score [1] | z-score [2] | z-score [3] | z-score [4] | z-score [5] | composite z-score [6] | composite z-score [7] | composite z-score [8] | composite z-score [9] | composite z-score [10] | z-score [11] | composite z-score [12] | z-score [13] | z-score [14] | z-score [15] | z-score [16] | z-score [17] | z-score [18] | z-score [19] | z-score [20]
1 | CC(CCN1CCCc2nc(C)c(C)cc21)=NO[C@@H](C)c1cn([C@H](CO)Cc2ccccc2)nn1 | 0.0241 | -0.0864 (inactive) | 0.0842 (inactive) | -1.21 (inactive) | -0.82 (inactive) | 0.525 | 0.153 | 0.639 | 0.686 | 0.71 | 1.15 (inactive) | -0.193 | 0.202 (inactive) | 0.0178 (inactive) | 0.0882 (inactive) | 0.392 (inactive) | 0.137 | -0.588 (inactive) | 0.313 (inactive) | 0.351
2 | C[C@@H](c1ccccc1)N1C(=O)[C@H]2[C@H]3[C@H](O)[C@H](O)CC(=NNC(=O)OCc4ccccc4)[C@@H]3CC[C@H]2C1=O | 0.15 | 0.231 (inactive) | -0.479 (inactive) | -0.38 (inactive) | 0.0869 (inactive) | -0.31 | -0.335 | 3.35 | 3.49 | 2 | 0.362 (inactive) | -0.0294 | 0.0012 (inactive) | 0.461 (inactive) | -0.694 (inactive) | 0.329 (inactive) | -0.136 | -0.065 (inactive) | 1.07 (inactive) | -0.0584
3 | CCCC[C@H]1CN2[C@@H](CC[C@@H](C)[C@@H]2c2ccc(Br)cc2)C(=O)O1 | 0.132 | -1.44 (inactive) | 0.616 (inactive) | 0.755 (inactive) | -0.0888 (inactive) | 0.426 | -0.0494 | 0.836 | 0.716 | 0.456 | -0.461 (inactive) | -0.0275 | 2.91 (inactive) | 0.809 (inactive) | -0.192 (inactive) | 0.711 (inactive) | -0.46 | 1.43 (inactive) | 0.516 (inactive) | 1.47
4 | CC(CCN1CCCc2nc(C)c(C)cc21)=NO[C@H](C)c1cn([C@@H]2COC[C@H]2O)nn1 | 0.395 | 0.0307 (inactive) | 0.392 (inactive) | -1.12 (inactive) | -0.181 (inactive) | 0.764 | 0.0906 | 1.47 | 2.3 | 0.979 | 0.686 (inactive) | 0.184 | 1.65 (inactive) | 0.763 (inactive) | 0.09 (inactive) | 0.564 (inactive) | -0.607 | -0.61 (inactive) | -0.259 (inactive) | 0.371
5 | CCCNC(=O)OC[C@H]1O[C@H](CCON=C2C[C@@H](O)[C@@H](O)[C@@H]3[C@@H]4C(=O)N(CC)C(=O)[C@@H]4CC[C@@H]23)C=C[C@@H]1Oc1ccc(OC)cc1 | 0.0561 | -0.402 (inactive) | 1.08 (inactive) | 0.68 (inactive) | 0.23 (inactive) | 0.842 | 0.0256 | 0.509 | 0.43 | 1.33 | 0.599 (inactive) | 0.186 | 1.69 (inactive) | 0.584 (inactive) | -0.0328 (inactive) | 0.368 (inactive) | -0.432 | -0.708 (inactive) | 0.471 (inactive) | -0.818
6 | COC(=O)[C@@H]1CC[C@H](C)[C@@H](c2ccc(C)cc2)N1C(=O)c1ccc(C=NOC[C@H]2O[C@H](c3ccccc3)C=C[C@@H]2Oc2ccc(OC)cc2)cc1 | -0.134 | -0.814 (inactive) | 0.605 (inactive) | 0.253 (inactive) | 0.718 (inactive) | -0.216 | 0.0018 | -0.671 | -0.329 | 0.415 | 0.229 (inactive) | -0.0236 | 0.639 (inactive) | 1.11 (inactive) | 0.708 (inactive) | 0.44 (inactive) | -0.0476 | 1.65 (inactive) | 0.846 (inactive) | 0.385
7 | O=C1C2=CC[C@H]3C(=O)N(C4CCCCC4)C(=O)[C@H]3[C@H]2[C@H](O)[C@@H]2O[C@H]12 | -0.272 | -8.35 (active) | -0.366 (inactive) | 17.1 (active) | 30.1 (active) | -0.408 | -0.183 | -0.695 | -0.53 | -0.689 | -1.95 (inactive) | -0.245 | -0.0599 (inactive) | -0.153 (inactive) | 0.215 (inactive) | -1.56 (inactive) | -1.01 | 0.951 (inactive) | 0.3 (inactive) | 0.952
8 | CCOC(=O)[C@H](CC(C)C)NC(=O)CCC1CC(OC(=O)NCc2ccc3c(c2)OCO3)CC2(CCCC(COC(=O)NCc3ccccc3)O2)O1 (stereo not given in full) | -0.0368 | -0.72 (inactive) | 0.0377 (inactive) | -0.437 (inactive) | -0.256 (inactive) | 0.324 | 0.0712 | 0.288 | 0.245 | 1.84 | -0.729 (inactive) | 0.0004 | 7.67 (inactive) | 0.795 (inactive) | -0.626 (inactive) | 0.297 (inactive) | -0.251 | -0.398 (inactive) | 0.47 (inactive) | 0.202

— PubChem BioAssay
